Source: PubChem BioAssay AID1345083 (National Center for Advancing Translational Sciences (NCATS), 2018)
Among all 94,000 compounds or so, about 6,200 (6.6%) were called active. Not shown: some 31% with an inconclusive outcome. Calls come from the whole dose curve; as a rule, active = well fitted inhibition curve with a large enough effect; inconclusive = small, poorly fitted or top-dose-only effect; inactive = flat fitted curve, though single readings scatter. The full list was thinned out, with actives kept by preference.

Experiment: Cytotoxic Profiling in HEK 293 Cell Line of Diverse Libraries Using Quantitative High-Throughput Screening; note: nearly all actives have a fitted effect of over 60% in size
Details: HEK 293 viability, ATP luminescence (CellTiter-Glo), 48-72 h; series mostly up to 115 µM; activity change, negative = cytotoxicity: at the top concentration
Source text: Cell-based phenotypic screening is a commonly used approach to discover biological pathways, novel drug targets, chemical probes and high-quality hit-to-lead molecules. Many hits identified from high-throughput screening campaign are ruled out through a series of follow-up potency, selectivity/specificity, and cytotoxicity assays. Prioritization of molecules with little or no cytotoxicity for a more in-depth downstream evaluation influence the future direction of projects, so cytotoxicity profiling of the screening libraries at early stage is essential for increasing the likelihood of candidate success. In this study, we analyzed results from a cell-based cytotoxicity screening campaign, comprising nearly 10,000 compounds in NCATS annotated libraries, and over 100,000 compounds in a diversity library, evaluated in four normal cell lines (HEK 293, NIH 3T3, CRL-7250 and HaCat) and a cancer cell line (KB 3-1, a HeLa subline) with overall screening outcomes, hit rates, pan-activity and selectivity. For the annotated library, we also examined the primary targets and mechanistic pathways regularly associated with cell death. To our knowledge, this is the first study to use high-throughput screening to profile large libraries for cytotoxicity assessment in both normal and cancer cell lines. In summary, the results generated here constitutes a valuable resource for the scientific community and provides insight on identifying cytotoxic compounds with particular mechanisms of action, and prioritizing compounds with suitable cytotoxicity profile for further evaluation.
HEK 293 cells were seeded into white 1536-well plates using a Multidrop Combi peristaltic dispenser (ThermoFisher, Waltham, MA) at a density of 250 cells/well in 5 uL of medium respectively. A pintool (Kalypsys) was used to transfer 23 nL of compound solution to the 1536-well assay plates. After 48 or 72 hr incubation at 37 degree Celsius, 5% CO2 and 95% humidity, 2.5 uL of CellTiter-Glo (Promega) was dispensed into each well using a dispenser (Aspect Automation, St. Paul, MN) with solenoid valves (Lee Valves, Westbrook CT). Plates were left at room temperature for 10 min before imaging the ATP-coupled luminescence using a ViewLux microplate imager (PerkinElmer, Waltham, MA).
% is set by controls: 0 for no effect and ±100 for the full control effect; potency is the fitted concentration of half-maximal effect.

Row | Compound | Potency | activity change, negative = cytotoxicity | outcome
1 | CC1=NOC2(CCN(Cc3cncs3)C2)C1 (centres undefined) | – | – | inactive [at 172 µM]
2 | O=C(NC1CCCCC1)N1C[C@@H]2C[C@H](C1)c1c(-c3ccccc3F)ccc(=O)n1C2 | – | -25.2% [at 172 µM] (inactive) | –
3 | CCC(CC)c1cc([C@H]2CN3CC[C@H]2C[C@@H]3CNS(=O)(=O)Cc2ccccc2)nc(-c2ccncc2)n1 | 31.6 µM (active) | – | –
4 | Cc1ccc(S(=O)(=O)NC[C@H]2C[C@@H]3CCN2C[C@@H]3CN2CCSCC2)cc1 | – | 0.97% [at 172 µM] (inactive) | –
5 | COc1cc2c(cc1OC1CCCC1)NC(=O)C21CCN(c2nccs2)CC1 | 89.1 µM (active) | – | –
6 | O=C(Cc1cccc(F)c1)N1[C@H]2CC[C@@H]1c1cnc(-c3ccccc3)nc1C2 | – | -17.9% (inactive) | –
7 | Cc1ccc([C@@H]2CN(C(=O)c3ccco3)[C@@H]3C4CCN(CC4)[C@@H]32)cc1 | – | -13.1% (inactive) | –
8 | Cc1ncc2c(n1)C[C@@H]1CC[C@H]2N1S(=O)(=O)c1ccc(F)cc1 | – | -9.05% (inactive) | –
9 | C=CCOc1c(Cl)cc(CNC(C)Cn2cccn2)cc1OC (centres undefined) | – | -12.6% (inactive) | –
10 | FC(F)(F)CN1C2CCC1CN(c1ccc(C(F)(F)F)nc1)C2 | – | -14.1% (inactive) | –
11 | COc1cc2c(cc1OCc1ccccc1)NC(=O)C21CCN(C(=O)C(C)C)CC1 | 89.1 µM (active) | – | –
12 | CCCCc1cn(C[C@H]2CC3CCN2C[C@@H]3C(=O)NCc2ccccc2)nn1 (some centres undefined) | – | -1.65% [at 172 µM] (inactive) | –
13 | O=[N+]([O-])c1ccc(N2CC3CCC(C2)N3CC(F)(F)F)nc1 | – | – | inactive
14 | Cc1cccc(CC(=O)N2[C@H]3CC[C@@H]2c2cnc(C)nc2C3)c1 | – | – | inactive
15 | O=C1NC2(Cc3ccccc31)CN(Cc1ccncc1)C2 | – | – | inactive [at 172 µM]
16 | CC(C)C(=O)N1CCC2(CC1)NCc1ccccc1-n1ccnc12 | – | -12.3% (inactive) | –
17 | O=C(O)COCC(=O)N1C[C@@H]2C[C@H](C1)c1c(-c3ccc4ccccc4c3)ccc(=O)n1C2 | – | -2.71% [at 172 µM] (inactive) | –
18 | COc1cc2c(cc1OCc1ccncc1)NC(=O)C21CCN(c2ncc(F)cn2)CC1 | 50.1 µM (active) | – | –
19 | COc1ccc(-c2cn(C[C@H]3C[C@@H]4CCN3C[C@@H]4C(=O)NCc3ccccc3)nn2)cc1 | – | -21% [at 172 µM] (inactive) | –
20 | O=C1CC2CCN(Cc3cccnc3)CC2CCN1 (centres undefined) | – | – | inactive [at 172 µM]
21 | COC(=O)c1ccc(NC(=O)N2[C@H]3CC[C@@H]2c2cnc(-c4ccc(F)cc4)nc2C3)cc1 | 44.7 µM (active) | – | –
22 | O=C(c1ccc2c(c1)CCO2)N1C[C@@H](c2ccc(F)cc2)[C@@H]2[C@H]1C1CCN2CC1 | – | – | inactive
23 | CC(=O)N1CC2(CCN(Cc3cccnc3)C2)Cc2ccccc21 (centres undefined) | – | -16.8% (inactive) | –
24 | C#C[C@H]1CN2CC[C@H]1C[C@@H]2COC(=O)Nc1cc(OC)cc(OC)c1 | 100 µM (active) | – | –
25 | O=C(c1ccncc1)N1C[C@@H]2C[C@H](C1)c1ccc(C3CCCCC3)c(=O)n1C2 | – | -2.59% [at 172 µM] (inactive) | –
26 | CCC(CC)c1cc([C@H]2CN3CC[C@H]2C[C@@H]3CNC(=O)NCc2ccccc2)nc(-c2ccncc2)n1 | 28.2 µM (active) | – | –
27 | CCOc1ccc(C(=O)N2CCC3(CC2)c2nccn2-c2ccccc2CN3C)cc1 | – | -21.5% (inactive) | –

Row | Compound | Potency | activity change, negative = cytotoxicity | outcome
28 | COc1cccc([C@H]2CN(c3cc(C)nc(N)n3)[C@@H]3C4CCN(CC4)[C@H]23)c1 | – | -20.8% (inactive) | –
29 | CC(C)N1CCN(C(=O)Cc2cccn2-c2ccc(F)cc2)CC1 | – | -18.2% (inactive) | –
30 | CCCS(=O)(=O)N1C[C@@H]2C[C@H](C1)c1ccc(-c3ccccc3C)c(=O)n1C2 | – | – | inactive [at 172 µM]
31 | Cc1ccccc1OCC(=O)N1CCN(Cc2ccc(=O)n(C)c2)CC1 | – | -19.9% (inactive) | –
32 | Cn1cnc(S(=O)(=O)N2[C@H]3CC[C@@H]2c2cnc(-c4ccc(F)cc4)nc2C3)c1 | – | -5.79% (inactive) | –
33 | Cc1ccc2c(n1)N(C)[C@H](CO)CCN(C1CCCC1)C2 | – | -1.63% [at 230 µM] (inactive) | –
34 | Cc1noc(C)c1C(=O)N1C2CCC1CN(Cc1cccnc1)C2 | – | -29.8% (inactive) | –
35 | Cc1ccc(S(=O)(=O)NC[C@H]2C[C@@H]3CCN2C[C@@H]3CN2CCN(c3ncccn3)CC2)cc1 | – | -6.41% (inactive) | –
36 | O=[S+]1([O-])NCC2(CCN(Cc3cccnc3)C2)Oc2ncccc21 (centres undefined) | – | – | inactive
37 | O=C(c1cocn1)N1C[C@H](c2cccc(F)c2F)[C@@H]2[C@H]1C1CCN2CC1 | – | – | inactive
38 | CCCNC(=O)OC[C@H]1C[C@@H]2CCN1C[C@@H]2c1cc(-c2ccc(OC)c(OC)c2)nn1C | – | -12.2% (inactive) | –
39 | CNC(C)c1ccc(Cl)cc1 (centres undefined) | – | -18.1% [at 230 µM] (inactive) | –
40 | Cc1nc(C)c(C(=O)N2[C@H]3CC[C@@H]2c2cnc(-c4ccccc4)nc2C3)s1 | 39.8 µM (active) | – | –
41 | Cc1ncc2c(n1)C[C@@H]1CC[C@H]2N1C(=O)c1ccccn1 | – | -3.35% (inactive) | –
42 | COc1cc2c(cc1Oc1ccccc1)NC(=O)C21CCN(c2ccnc(C)n2)CC1 | 63.1 µM (active) | – | –
43 | O=[S+]1([O-])NC2(CCN(CC3CCOCC3)C2)COc2ccncc21 (centres undefined) | – | – | inactive
44 | COc1cc2c(cc1-c1ccncc1)NC(=O)C21CCN(C(C)=O)CC1 | – | -19.9% [at 172 µM] (inactive) | –
45 | FC(F)(F)CN1C2CCC1CN(c1ccc(Cl)nn1)C2 | – | – | inactive
46 | COc1cc2c(cc1OCc1ccncc1)NC(=O)C21CCN(c2ncccn2)CC1 | 100 µM (active) | – | –
47 | CCCS(=O)(=O)NC[C@H]1C[C@@H]2CCN1C[C@@H]2c1cc(C2CCCC2)nn1C | – | -26.7% [at 172 µM] (inactive) | –
48 | COc1cc2c(cc1Oc1cccc(N(C)C)c1)NC(=O)C21CCN(Cc2ccccn2)CC1 | 44.7 µM (active) | – | –
49 | COc1ccc([C@@H]2CN(C(=O)c3c(C)noc3C)[C@@H]3C4CCN(CC4)[C@@H]32)cc1 | – | -7.87% (inactive) | –
50 | O=C(Cc1ccccc1)N1[C@H]2CC[C@@H]1c1cnc(-c3ccc(F)cc3)nc1C2 | 28.2 µM (active) | – | –
51 | CC(C)N1CC2CCC(C1)N2C(=O)N1CCCC1 | – | 4.58% [at 172 µM] (inactive) | –
52 | CCS(=O)(=O)N1[C@H]2CC[C@@H]1c1cnc(C)nc1C2 | – | – | inactive
53 | C#C[C@H]1CN2CC[C@H]1C[C@@H]2CNC(=O)C1CC1 | – | -2.38% [at 230 µM] (inactive) | –
54 | O=C1NC2(Cc3ccccc31)CN(CC1CC1)C2 | – | – | inactive [at 230 µM]
